The test system of this assay is Trichoderma virens ATCC 9645. The assay is described as follows: growth yield (OD600) relative to untreated control; higher = less growth inhibition. The settings on record: compound concentration: 100 uM. A digest of the protocol:
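Trichoderma virens ATCC 9645 spores, from potato dextrose agar plates grown for 7 days, were brought to 15,000 spores ml^−1 in potato dextrose broth and dispensed as 100 μl aliquots into 96-well plates. Each aliquot received library compounds at 100 μM final, with or without a biocide at 200 ng ml^−1, before growth at 30 °C and OD600 readings on a BioTek EL800 at 40 h and 72 h. Growth is expressed relative to the control containing neither agent and represents means of duplicate screens.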

Each structure is given as a SMILES string. Structures can show the parent of a compound that is named as a salt. ± gives the standard error. Among all 1,300 compounds or so, about 75 (6%) showed an effect of 50% or more. The full list was thinned out, with strong results kept by preference.

Turning to `CCCCOc1cc(C(=O)OCCN(CC)CC)ccc1N` [Benoxinate hydrochloride], the growth yield reads like this: (40 h) 103 ± 3%; (72 h) 103 ± 1.1%.
On the same counts, the results for `CN(C/C=C/c1ccccc1)Cc1cccc2ccccc12` [Naftifine hydrochloride] are 15.6 ± 1.6% and 55.5 ± 4.3%.
For `CSc1ccc2c(c1)N(CCC1CCCCN1C)c1ccccc1S2` (centres undefined) [Thioridazine hydrochloride], in that order: 53.8 ± 6.2% and 83 ± 2.6%.
On to `CCOC(=O)C1=C(C)NC(C)=C(C(=O)OC)C1c1cccc([N+](=O)[O-])c1` (centres undefined) [Nitrendipine], for which the growth yield reads like this: (40 h) 85.6 ± 1.1%; (72 h) 89.9 ± 3.7%.
On the same counts, the results for `C#Cc1cccc(Nc2ncnc3cc(OCCOC)c(OCCOC)cc23)c1` [Erlotinib] are 108% and 105%.
Turning to `Oc1c(Cl)cc(Cl)c2cccnc12` [Chloroxine], the growth yield was found to be 1.27 ± 0.32% (40 h) and 1.36 ± 0.32% (72 h).
Consider `O=C(O)CCNC(=O)c1ccc(/N=N/c2ccc(O)c(C(=O)O)c2)cc1` [Balsalazide Sodium], for which the growth yield runs as follows: (40 h) 107 ± 1.4%; (72 h) 101.9 ± 0.84%.
On the same counts, the results for `CCCCc1ncc(/C=C(\Cc2cccs2)C(=O)O)n1Cc1ccc(C(=O)O)cc1` [Eprosartan mesylate] are 98.3 ± 5.6% and 94.08 ± 0.94%.
On the same counts, the results for `Cc1cccc(N(C)C(=S)Oc2ccc3ccccc3c2)c1` [Tolnaftate] are 0% and 0%.
For the compound `O=C(Nc1ccc([N+](=O)[O-])cc1Cl)c1cc(Cl)ccc1O` [Niclosamide], the growth yield is, setting by setting: (40 h) 96.1 ± 0.16%; (72 h) 96.59 ± 0.1%.
On the same counts, the results for `Cc1cc(C)nc(NS(=O)(=O)c2ccc(N)cc2)n1` [Sulfamethazine sodium salt] are 106 ± 4.5% and 101 ± 2.2%.
Take `N=C(NCCCCCCNC(=N)NC(=N)Nc1ccc(Cl)cc1)NC(=N)Nc1ccc(Cl)cc1` [Chlorhexidine]: the growth yield is 2.7 ± 1.4% (40 h) and 2.31 ± 0.84% (72 h).
As to `CC(C(=O)O)c1ccc(-c2ccccc2)c(F)c1` (centres undefined) [Flurbiprofen], the growth yield reads like this: (40 h) 72.9 ± 3%; (72 h) 86.5 ± 3.9%.
On the same counts, the results for `NS(=O)(=O)c1cc2c(cc1C(F)(F)F)NC(Cc1ccccc1)NS2(=O)=O` (centres undefined) [Bendroflumethiazide] are 106 ± 3.3% and 102 ± 3.4%.
On the same counts, the results for `N=C(N)c1ccc(OCCCCCOc2ccc(C(=N)N)cc2)cc1` [Pentamidine isethionate] are 1.91 ± 0.95% and 1.78 ± 0.52%.
For `CC(C)NC[C@@H](O)COc1ccc(CC(N)=O)cc1` [(R)-(+)-Atenolol], the growth yield reads like this: (40 h) 102 ± 4%; (72 h) 97.8 ± 1.8%.
For `C#C[C@]1(OC(C)=O)CC[C@H]2[C@@H]3CCC4=CC(=NO)CC[C@@H]4[C@H]3CC[C@@]21CC` (mixture of isomers) [Norgestimate], in that order: 117 ± 3.3% and 112 ± 3.9%.
`CCCCc1oc2ccccc2c1C(=O)c1cc(I)c(OCCN(CC)CC)c(I)c1` [Amiodarone hydrochloride]: the growth yield runs as follows: (40 h) 3.18%; (72 h) 2.94%.
For `CC(N/C(=N\C#N)Nc1ccncc1)C(C)(C)C` (centres undefined) [Pinacidil], in that order: 100 ± 2.2% and 103 ± 0.21%.
`Nc1ccc(/N=N/c2ccccc2)c(N)n1` [Phenazopyridine hydrochloride]: the growth yield was 21.1 ± 1.4% (40 h) and 49.4 ± 6.2% (72 h).
On the same counts, the results for `CO/N=C(\C(=O)N[C@@H]1C(=O)N2C(C(=O)O)=C(COC(N)=O)CS[C@H]12)c1ccco1` [Cefuroxime sodium salt] are 96.9 ± 2.9% and 89.9 ± 1.1%.
Turning to `CC(=O)c1ccc2c(c1)N(CCCN(C)C)c1ccccc1S2` [Acetopromazine maleate salt], the growth yield by setting is: (40 h) 109 ± 5.9%; (72 h) 111 ± 4.1%.
In the case of `N[C@@H]1CCCCN(c2c(F)cc3c(=O)c(C(=O)O)cn(C4CC4)c3c2Cl)C1` [Besifloxacin hydrochloride], the growth yield reads like this: (40 h) 93.4 ± 6.3%; (72 h) 91.6 ± 8.3%.
On the same counts, the results for `CC[C@H](C)C(=O)O[C@H]1CCC=C2C=C[C@H](C)[C@H](CC[C@@H]3C[C@@H](O)CC(=O)O3)[C@H]21` [Mevastatin] are 103 ± 7.6% and 96.2 ± 6.6%.
Take `CCCCNc1c(C(=O)OCC)c(C)nc2c1cnn2CC` [Tracazolate hydrochloride]: the growth yield reads like this: (40 h) 38.1 ± 16%; (72 h) 60.5 ± 13%.
With `CN(C)CCOC1=Cc2ccccc2Sc2ccc(Cl)cc21` [Zotepine], the growth yield is 89.7 ± 14% (40 h) and 114 ± 11% (72 h).
As for `CN(C)[C@@H]1C(O)=C(C(N)=O)C(=O)[C@@]2(O)C(O)=C3C(=O)c4c(O)ccc(Cl)c4[C@@H](O)[C@H]3C[C@@H]12` [Demeclocycline hydrochloride], the growth yield came to 82.6 ± 3.2% (40 h) and 85.1 ± 5.6% (72 h).
On the same counts, the results for `NC(=O)c1cc[n+](CC2=C(C(=O)[O-])N3C(=O)[C@@H](NC(=O)[C@@H](c4ccccc4)S(=O)(=O)O)[C@H]3SC2)cc1` [Cefsulodin sodium salt] are 95 ± 4.8% and 99.3 ± 3.2%.
On the same counts, the results for `Nc1nc2c(ncn2COC(CO)CO)c(=O)[nH]1` [Ganciclovir] are 106 ± 4.3% and 103 ± 4%.
On the same counts, the results for `CCCCN(CCCC)CCCOC(=O)c1ccc(N)cc1` [Butacaine] are 95.5 ± 4.9% and 98.5 ± 4.1%.
Consider `O=C(NCCO[N+](=O)[O-])c1cccnc1` [Nicorandil], for which the growth yield (40 h) was found to be 102.9 ± 0.32% and the growth yield (72 h) came to 102 ± 4.2%.
Regarding `CCCCC(CC)CN1CN(CC(CC)CCCC)CC(C)(N)C1` (centres undefined) [Hexetidine], the growth yield worked out at 105 ± 3.2% (40 h) and 118 ± 6.3% (72 h).

The values are drawn from the supplement of paper PMC8007513.
